This passage reports composite z-score, composite Z-score and z-score results from PubChem BioAssay.

Active and inactive are the calls of the source.

For experiment [1], the target named is Albumin (Bos taurus) (UniProt P02769). In words: bovine serum albumin binders on microarray, profiling panel, artefact control for SMM control protein annotation, biochemical, small-molecule microarray, Alexa647 label, 635/667 nm fluorescence (AID 1118).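 Note: score merges 667 nm emission intensity and signal-to-noise per printed compound spot.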 To be noted: BSA-A647 binding, fluorescence 635 nm, higher = more signal.
Albumin (Bos taurus), sequence (P02769 whole entry, looked up): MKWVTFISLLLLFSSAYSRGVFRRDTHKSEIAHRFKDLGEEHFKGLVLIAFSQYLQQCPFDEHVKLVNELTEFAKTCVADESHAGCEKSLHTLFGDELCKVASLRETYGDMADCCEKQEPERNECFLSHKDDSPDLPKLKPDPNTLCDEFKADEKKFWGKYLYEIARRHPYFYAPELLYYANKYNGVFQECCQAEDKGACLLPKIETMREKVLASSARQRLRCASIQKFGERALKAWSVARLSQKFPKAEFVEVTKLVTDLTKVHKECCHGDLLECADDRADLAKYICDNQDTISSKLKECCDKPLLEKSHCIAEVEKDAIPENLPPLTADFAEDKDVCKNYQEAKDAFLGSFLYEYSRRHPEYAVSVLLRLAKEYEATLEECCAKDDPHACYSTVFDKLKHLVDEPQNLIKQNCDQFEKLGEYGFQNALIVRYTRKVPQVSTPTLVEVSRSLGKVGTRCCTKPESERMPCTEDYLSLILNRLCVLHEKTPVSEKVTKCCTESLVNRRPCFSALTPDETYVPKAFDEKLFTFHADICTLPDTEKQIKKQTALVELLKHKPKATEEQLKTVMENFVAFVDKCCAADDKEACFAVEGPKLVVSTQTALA
A short description of experiment [2]: small-molecule microarray binders of probe aXIP, primary screen, biochemical, NeuroSMM set, 635/667 nm fluorescence (AID 1119).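 Note: probe is the protein aXip251-270 applied at 1 µg/mL to compound-printed slides; binding of probe to printed compounds measured as 667 nm fluorescence plus signal to noise.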 To be noted: higher = more signal, called active from +8 up or from −8 down.
Experiment [3] can be described thus: small-molecule binders of probe aNOTCH3, primary screen, biochemical, small-molecule microarray, 635/667 nm fluorescence (AID 1120).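 Note: probe is a biotin-tagged antibody raised against NOTCH3 rather than NOTCH3 protein; score merges spot fluorescence near 667 nm with spot signal to noise.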 To be noted: higher = more signal.
Experiment [4] is described as follows: small-molecule binders of probe aNOTCH2, primary screen, biochemical, small-molecule microarray, 635/667 nm fluorescence (AID 1121).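 Note: score merges feature fluorescence read at 667 nm with its signal to noise.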 As to conditions: higher = more signal.
Experiment [5] concerns the target Carbonic anhydrase 2 (Homo sapiens) (UniProt P00918). The experiment in a line: CAII small-molecule binders, profiling panel, biochemical, small-molecule microarray, Alexa647-labelled CAII (AID 1122). As to conditions: CAII-A647 binding fluorescence, higher = more signal.
A short description of experiment [6]: COS7 lysate on small-molecule microarray, probe aHis, 635 nm (AID 1123).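 Note: z-score combines 667nm fluorescence intensity with signal-to-noise per printed compound spot.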 As to conditions: COS7 cell lysate, fluorescence, higher = more signal.
Experiment [7] is described as follows: compound binding in COS7 lysate, probe aLAP1, primary screen, cell lysate, small-molecule microarray (AID 1124).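 Note: lysate comes from COS7 cells expressing LAP1 and is applied at 0.3 µg/mL; score merges spot fluorescence near 667 nm with signal-to-noise over triplicate slides.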 As to conditions: probe aLAP1, fluorescence, higher = more signal.
The test system of experiment [8] is Sam68 (KHDRBS1). The experiment in a line: Sam68 small-molecule binders, primary screen, biochemical, small-molecule microarray, 635 nm fluorescence (AID 1125).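 Note: score merges 667 nm channel intensity with signal to noise over triplicate slides.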 To be noted: small-molecule microarray binding, higher = more signal.
In experiment [9] the test system is Chordin-like protein 2 (CHRDL2). The experiment in a line: CHRDL2 small-molecule binders, primary screen, biochemical, small-molecule microarray, 635 nm fluorescence (AID 1126).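 Note: printed compound slides probed with Chrdl2 protein at 4 µg/mL for 1 h at 4 C; score merges 667 nm emission intensity with signal to noise over three replicate slides.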 To be noted: small-molecule microarray binding, fluorescence 635 nm; higher = more signal.
For experiment [10], the target named is Concanavalin-A (Canavalia ensiformis) (UniProt P02866). In words: ConA small-molecule binders, primary screen, artefact control for SMM control protein annotation, biochemical, small-molecule microarray, Alexa647 label, 635 nm (AID 1127).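 Note: z combines 667 nm emission intensity with signal-to-noise across three replicate slides.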 As to conditions: ConA-A647 binding fluorescence, higher = more signal.
Concanavalin-A (Canavalia ensiformis), sequence (P02866 whole entry, looked up): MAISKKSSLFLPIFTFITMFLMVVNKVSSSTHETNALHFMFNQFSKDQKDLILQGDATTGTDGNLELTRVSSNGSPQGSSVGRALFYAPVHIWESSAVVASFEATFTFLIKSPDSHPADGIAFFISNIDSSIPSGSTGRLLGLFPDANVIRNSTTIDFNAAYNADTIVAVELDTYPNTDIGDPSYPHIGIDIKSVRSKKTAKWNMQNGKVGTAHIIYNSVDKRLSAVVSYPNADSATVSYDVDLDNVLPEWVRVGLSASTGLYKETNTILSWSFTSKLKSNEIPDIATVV
The nature of experiment [11]: anti-His antibody binders, primary screen, artefact control for SMM control protein annotation, biochemical, small-molecule microarray, 635 nm fluorescence (AID 1128).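 Note: score merges feature fluorescence with signal-to-noise for each printed compound spot.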 To be noted: anti-His Alexa647 antibody binding, higher = more signal.
Experiment [12] deals with Human papillomavirus type 1a E7 protein (residues 1-88). In words: HPV1a E7 small-molecule binders, primary screen, biochemical, small-molecule microarray, residues 1-88, 635 nm (AID 1129). As to conditions: small-molecule microarray binding, fluorescence 635 nm; higher = more signal.
Experiment [13] addresses Focal adhesion kinase 1 (Homo sapiens) (UniProt Q05397). The experiment in a line: small-molecule microarray binders of FAK, primary screen, biochemical, 635/667 nm fluorescence, BSA, DTT (AID 1130).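 Note: composite of spot emission at 667 nm and signal to noise over triplicate slides.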 To be noted: PTK2 binding, 635 nm fluorescence, higher = more signal.
The test system of experiment [14] is Fibrinogen (Alexa647-labelled). The experiment in a line: fibrinogen binders on compound microarrays, profiling panel, artefact control for SMM control-protein annotation, biochemical, small-molecule microarray, 635/667 nm fluorescence (AID 1131).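 Note: z-score merges 667 nm fluorescence with per-spot signal-to-noise over triplicate slides.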 To be noted: fibrinogen-A647 binding fluorescence, higher = more signal.
Experiment [15] addresses Follistatin (Homo sapiens) (UniProt P19883). The experiment in a line: follistatin binders on small-molecule microarrays, primary screen, biochemical, small-molecule microarray, 635/667 nm fluorescence (AID 1132). As to conditions: FST binding, 635 nm fluorescence, higher = more signal.
In experiment [16] the target is Fibroblast growth factor 2 (Homo sapiens) (UniProt P09038). In words: FGF2 binders on small-molecule microarrays, primary screen, biochemical, small-molecule microarray, 635/667 nm fluorescence (AID 1133). To be noted: small-molecule microarray binding, FGF2, fluorescence 635/667; higher = more signal.
Fibroblast growth factor 2 (Homo sapiens), sequence (P09038 whole entry, looked up): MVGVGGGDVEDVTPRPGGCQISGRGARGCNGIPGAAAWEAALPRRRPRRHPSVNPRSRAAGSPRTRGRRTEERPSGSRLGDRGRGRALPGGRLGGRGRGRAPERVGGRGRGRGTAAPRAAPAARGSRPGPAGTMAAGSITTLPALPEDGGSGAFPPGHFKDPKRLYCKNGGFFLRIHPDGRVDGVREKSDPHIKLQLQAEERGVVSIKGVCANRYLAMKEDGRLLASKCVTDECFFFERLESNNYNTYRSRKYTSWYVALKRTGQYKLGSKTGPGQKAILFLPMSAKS
The nature of experiment [17]: mitochondrial membrane potential change in A549 cells, profiling panel, cell-based, JC-1 fluorescence, basal, 24 h, 100 nL (AID 1138).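 Note: A549 lung adenocarcinoma cells under basal conditions with no added stimulus; test concentration not given here.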 To be noted: higher = more signal.
Experiment [18] concerns Lefty1. The experiment in a line: Lefty1 binders on small-molecule microarrays, primary screen, biochemical, small-molecule microarray, 635/667 nm fluorescence (AID 1139). To be noted: small-molecule microarray binding, fluorescence 635/667; higher = more signal.
Experiment [19] relates to wheat germ agglutinin (Triticum aestivum), Alexa647-labelled. In words: wheat germ agglutinin binders on compound microarrays, profiling panel, artefact control for SMM control-protein annotation, biochemical, small-molecule microarray, 635/667 nm fluorescence (AID 1140).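 Note: score merges 667 nm feature emission with signal to noise over triplicate slides.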 To be noted: WGA-A647 binding, 635 nm fluorescence, higher = more signal.
Experiment [20] deals with Luciferin 4-monooxygenase (Photinus pyralis) (UniProt P08659). In words: firefly luciferase enzyme inhibitors, primary screen, biochemical, luminescence, purified enzyme, 2006 set (AID 1141).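 Note: cell-free assay with purified firefly luciferase at 100 ng per well in PBS; test concentration not given here.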 As to conditions: SteadyGlo luminescence, 30 min, higher = more signal, called active from +8 up or from −8 down.
Luciferin 4-monooxygenase (Photinus pyralis), sequence (P08659 whole entry, looked up): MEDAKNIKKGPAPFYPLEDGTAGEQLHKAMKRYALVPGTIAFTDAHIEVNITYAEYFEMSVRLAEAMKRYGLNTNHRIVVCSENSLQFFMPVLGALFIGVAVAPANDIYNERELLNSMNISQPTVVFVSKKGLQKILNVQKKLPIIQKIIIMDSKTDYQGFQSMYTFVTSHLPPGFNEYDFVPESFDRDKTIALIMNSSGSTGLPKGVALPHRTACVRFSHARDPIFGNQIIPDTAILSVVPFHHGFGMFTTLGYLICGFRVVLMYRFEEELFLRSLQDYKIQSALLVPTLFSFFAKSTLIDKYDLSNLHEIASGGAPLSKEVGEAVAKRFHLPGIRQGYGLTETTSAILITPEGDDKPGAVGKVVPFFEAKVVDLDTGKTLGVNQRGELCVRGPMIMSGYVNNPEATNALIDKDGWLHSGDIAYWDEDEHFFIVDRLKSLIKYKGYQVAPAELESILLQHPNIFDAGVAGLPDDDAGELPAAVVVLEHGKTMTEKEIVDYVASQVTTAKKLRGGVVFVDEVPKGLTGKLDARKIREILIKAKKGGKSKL

Focal adhesion kinase 1 (Homo sapiens), sequence (Q05397 whole entry, looked up): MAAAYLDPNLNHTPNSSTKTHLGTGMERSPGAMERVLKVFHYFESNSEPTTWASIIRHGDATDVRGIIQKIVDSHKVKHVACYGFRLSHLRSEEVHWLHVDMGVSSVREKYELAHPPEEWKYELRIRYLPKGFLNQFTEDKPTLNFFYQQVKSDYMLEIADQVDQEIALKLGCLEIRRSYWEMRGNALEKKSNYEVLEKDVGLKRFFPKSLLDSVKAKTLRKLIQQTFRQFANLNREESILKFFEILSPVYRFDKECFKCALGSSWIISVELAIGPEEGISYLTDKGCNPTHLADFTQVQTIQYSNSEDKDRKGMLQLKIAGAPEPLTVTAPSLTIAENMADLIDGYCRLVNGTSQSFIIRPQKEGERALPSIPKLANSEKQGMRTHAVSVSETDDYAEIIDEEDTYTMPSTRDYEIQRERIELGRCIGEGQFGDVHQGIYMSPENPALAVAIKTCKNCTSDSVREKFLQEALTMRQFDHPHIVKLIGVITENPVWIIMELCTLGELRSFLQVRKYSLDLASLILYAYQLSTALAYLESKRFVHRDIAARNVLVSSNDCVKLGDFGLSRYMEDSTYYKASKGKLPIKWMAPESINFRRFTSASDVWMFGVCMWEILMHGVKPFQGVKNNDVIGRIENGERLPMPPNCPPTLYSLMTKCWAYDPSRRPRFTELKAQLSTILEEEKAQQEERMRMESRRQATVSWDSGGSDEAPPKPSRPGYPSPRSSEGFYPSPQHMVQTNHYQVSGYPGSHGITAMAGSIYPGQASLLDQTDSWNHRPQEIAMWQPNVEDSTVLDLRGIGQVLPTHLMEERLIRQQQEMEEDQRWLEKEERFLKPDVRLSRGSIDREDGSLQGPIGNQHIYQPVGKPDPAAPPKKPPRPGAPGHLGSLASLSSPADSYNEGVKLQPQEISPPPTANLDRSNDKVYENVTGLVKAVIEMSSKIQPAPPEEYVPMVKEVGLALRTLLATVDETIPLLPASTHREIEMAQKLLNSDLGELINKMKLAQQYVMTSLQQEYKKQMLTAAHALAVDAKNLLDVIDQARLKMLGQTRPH
Follistatin (Homo sapiens), sequence (P19883 whole entry, looked up): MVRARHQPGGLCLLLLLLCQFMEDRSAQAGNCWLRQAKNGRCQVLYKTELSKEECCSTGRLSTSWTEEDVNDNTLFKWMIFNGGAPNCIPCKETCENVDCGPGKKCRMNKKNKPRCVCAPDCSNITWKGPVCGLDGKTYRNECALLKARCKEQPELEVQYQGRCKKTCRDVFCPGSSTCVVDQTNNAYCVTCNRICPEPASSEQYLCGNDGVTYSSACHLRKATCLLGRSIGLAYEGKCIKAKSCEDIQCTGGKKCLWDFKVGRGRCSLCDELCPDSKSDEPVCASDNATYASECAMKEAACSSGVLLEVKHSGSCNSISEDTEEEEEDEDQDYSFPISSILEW

Turning to `COCCOC(=O)N1C(=O)[C@@]2(c3cc(C#CCCO)ccc31)[C@H](c1ccc(OCCO)cc1)N1[C@H](c3ccccc3)[C@H](c3ccccc3)OC(=O)[C@H]1[C@@H]2C(=O)Nc1nc2ccccc2s1`, the composite z-score in experiment [1] came to 0.648; in experiment [3] it was 0.0556; in experiment [4], 0.02; in experiment [5], 0.406; in experiment [6] it was 0.556; in [7], 0.559. Also, the composite z-score in experiment [8] is 1.31; in [9], 0.27; in experiment [10], 1.13; in experiment [11] it was 0.872; in experiment [12] it was 1.15; in [13] it was 0.479. Further, the composite z-score in experiment [14] is 0.817; in experiment [15] it was 1.32; in experiment [16], 0.759; in experiment [18], 1.41; in experiment [19] it was 1.13. Also, the composite Z-score in experiment [2] is -0.22 (inactive). Further, the z-score in experiment [17] was -2.37; in experiment [20], -2.18 (inactive).
With `C=CCOC(=O)[C@@H]1[C@H]2C(=O)O[C@H](c3ccccc3)[C@H](c3ccccc3)N2[C@H](c2ccc(OCCOC(=O)[C@@H]3C[C@@H]4C(=O)N[C@@H](CCCC[N+](C)(C)C)C(=O)N4[C@@H]3c3ccc(O)cc3)cc2)[C@@]12C(=O)Nc1ccc(I)cc12`, the composite z-score in experiment [1] is 0.118; in experiment [3], 0.0282; in experiment [4] it was -0.084; in experiment [5] it was 0.473; in experiment [6], 1.92; in experiment [7], 0.417. Besides, the composite z-score in [8] worked out at 1.29; in [9] it was 0.841; in experiment [10], 0.756; in experiment [11], 2.68; in experiment [12], 1.15; in experiment [13] it was 0.67. Moreover, the composite z-score came out at 0.412 in [14]; 1.12 in experiment [15]; 1.24 in experiment [16]; 1.08 in [18]; 0.216 in experiment [19]. Further, the composite Z-score in experiment [2] was -0.0092 (inactive). Also, the z-score in [17] was -1.76; in experiment [20] it was -2.38 (inactive).
As to `O=C1C2C=CC(C(O)C3CC=CCC3)N(Nc3ccccc3)C2C(=O)N1c1ccccc1` (stereo not given), the composite z-score is 0.918 in experiment [1]; 0.366 in experiment [3]; 0.0607 in experiment [4]; 0.749 in experiment [5]; 2.33 in experiment [6]; 0.093 in experiment [7]. Besides, the composite z-score in experiment [8] amounted to 1.07; in experiment [9], 0.718; in [10], 0.567; in [11], 0.41; in experiment [12] it was 1.21; in experiment [13] it was 1.17. For the same molecule, the composite z-score worked out at 0.944 in [14]; 1.27 in experiment [15]; 0.119 in experiment [16]; 0.135 in [18]; 0.458 in experiment [19]. The composite Z-score in experiment [2] was 2.06 (inactive). Further, the figures for the z-score in experiment [17] and in experiment [20] were -1.15 and -0.313 (inactive), respectively.
For `COCCOC(=O)N1C(=O)[C@@]2(c3ccccc31)[C@H](C(=O)NC[C@H](O)c1ccccc1)[C@H]1C(=O)O[C@H](c3ccccc3)[C@H](c3ccccc3)N1[C@@H]2c1ccc(O)cc1`, the composite z-score in experiment [1] was -0.411; in experiment [3], -0.198; in [4], 0.0377; in experiment [5], 0.432; in experiment [6], 2.28; in [7], 0.236. Also, the composite z-score worked out at 1.3 in [8]; 1.04 in [9]; 1.12 in [10]; 1.43 in experiment [11]; 1.26 in [12]; 0.818 in [13]. The composite z-score in experiment [14] was 0.965; in experiment [15] it was 1.34; in experiment [16], 1.61; in experiment [18], 1.23; in [19], 0.648. In addition, in experiment [2], the composite Z-score was 0.244 (inactive). Further, the z-score in [17] is -1.17; in experiment [20], 0.883 (inactive).
For the molecule `[N-]=[N+]=Nc1ccccc1C[C@]1(C(=O)N2CCOCC2)COC(c2ccc(OCCCO)cc2)=N1`, the composite z-score in experiment [1] was 0.808; in [3], 0.373; in experiment [4], -0.118; in [5], 0.763; in experiment [6], 2.21; in experiment [7], -0.181. In addition, the composite z-score was 1.29 in experiment [8]; -0.646 in experiment [9]; 0.99 in experiment [10]; 0.964 in experiment [11]; 1.24 in experiment [12]; 0.144 in experiment [13]. For the same molecule, the composite z-score is 1.04 in experiment [14]; 0.39 in [15]; -0.313 in experiment [16]; -0.0478 in experiment [18]; 0.606 in [19]. Moreover, in experiment [2], the composite Z-score was 0.04 (inactive). The results for the z-score in experiment [17] and in experiment [20] were 0.9 and -5.96 (inactive), respectively.
Regarding `CC(C)NC(=O)[C@@]1(C)c2ccccc2C(=O)N(Cc2ccc(OC(F)(F)F)cc2)[C@H]1c1ccc(CO)cc1`, the composite z-score in experiment [1] is 0.484; in experiment [3] it was -0.367; in experiment [4], -0.0995; in [5], 0.607; in experiment [6] it was 1.54; in experiment [7], 0.173. In addition, the composite z-score in experiment [8] was 0.844; in experiment [9] it was -1.02; in experiment [10], -0.04; in experiment [11], 0.22; in [12], -0.14; in [13], -0.232. In addition, the composite z-score in experiment [14] is -0.535; in experiment [15], -0.333; in [16], -0.843; in experiment [18], -1.44; in experiment [19], -0.641. In addition, the composite Z-score in [2] is -0.263 (inactive). The z-score in experiment [17] was -0.19; in [20] it was -0.183 (inactive).
